VLA-4 inh – inhibition in a human VLA-4 binding assay; AID 2557; VLA-4 expressing cells, ligand binding flow cytometry; P13612; 330,000 tested, 0.2% active; inhibition, % (about 7 µM as worked out from the volumes in the protocol); in the data active = inhibition above about 50%
p-CIP stab down – compounds decreasing mouse p/CIP protein stability. AID 1984. decrease of EGFP signal, % at 10 µM. 290,000 tested, 0.01% active. F442A p/CIP-EGFP cells, EGFP fluorescence, 16 h;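 active = EGFP signal decrease of at least 30% at 10 µM or well 3 SD below plate mean, unless failing retest; inactive = the rest, including hits failing retest or dose response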
JMJD2C inh – blocks human GASC-1 demethylase activity. Q9H3R0. GST-JMJD2C(1-420) H3K9me3 demethylation, DELFIA europium. inhibition, % at 2.35 µM. 330,000 tested, 0.069% active. AID 2099;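 active = more than half of a compound's replicate wells show inhibition beyond 50%, single wells judged on their own value; inconclusive = some, but no more than half, of replicates pass 50% inhibition; inactive = no replicate passes 50% inhibition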;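 also: signal counts dimethyl H3K9 product captured on neutravidin plate; 0% = median of DMSO wells and 100% = 0.3 times that DMSO median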
GPR7 antag – blocks human GPR7 receptor signaling. GPR7-expressing cells, fluorescence antagonist assay. inhibition, % at 4.4 µM. 290,000 tested, 1.1% active. AID 1861; in the data active = inhibition above about 16%, passing the limit was not always enough;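 also: cells stimulated with the agonist NPW; 0% = agonist with vehicle and 100% = vehicle without agonist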
Target sequence (P48145 whole entry, looked up): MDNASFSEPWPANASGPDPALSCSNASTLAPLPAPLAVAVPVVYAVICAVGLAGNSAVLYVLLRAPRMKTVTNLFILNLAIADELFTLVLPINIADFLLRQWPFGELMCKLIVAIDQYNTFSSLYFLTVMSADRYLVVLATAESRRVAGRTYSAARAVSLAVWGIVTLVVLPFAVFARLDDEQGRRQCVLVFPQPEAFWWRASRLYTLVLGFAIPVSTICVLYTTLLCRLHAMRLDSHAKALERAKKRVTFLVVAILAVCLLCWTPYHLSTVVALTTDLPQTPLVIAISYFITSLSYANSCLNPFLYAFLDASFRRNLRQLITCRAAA
VLA-4 mod pick – confirmation of allosteric modulators of human VLA-4 integrin | shares compounds with VLA-4 inh | U937 cells, HUTS-21 LIBS mAb binding, flow cytometry; LDV ligand present at threefold Kd | inhibition, % at 6.7 µM | 1,300 tested, 2% active; in the data active = inhibition above about 40%;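 also: 0% = ligand without compound and 100% = no ligand background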
Starred values were filed as active, the others as inactive. Rows were chosen to be rich in hits. Some 1.2% of all compounds tested hit in one or more screens of this group.

`Oc1ccc(NC(=S)Nc2ccccc2)cc1` gave VLA-4 inh 12.1, p-CIP stab down -9.7, JMJD2C inh -0.5, GPR7 antag -6.0 and VLA-4 mod pick 14.4.
Screening Cc1c(NC(=O)C(C)OC(=O)COc2ccc(C#N)cc2)c(=O)n(-c2ccccc2)n1C (stereo not drawn) returned VLA-4 inh 23.9 and JMJD2C inh 7.3.
For Cn1c(NC(=S)Nc2ccccc2)nc2ccccc21 the results were VLA-4 inh 44.2, p-CIP stab down 9.5, JMJD2C inh 6.1, GPR7 antag -10.5 and VLA-4 mod pick -15.1.
Screening CC(C)CC(=O)Nc1ccc2ccccc2c1 returned VLA-4 inh 12.2, p-CIP stab down -9.5, JMJD2C inh -0.9 and GPR7 antag -14.6.
`COc1cccc(S(=O)(=O)NCc2ccc(C(=O)Nc3ccc(Cl)c(Cl)c3)cc2)c1` gave VLA-4 inh 3.6, p-CIP stab down -31.4, JMJD2C inh -0.8 and GPR7 antag -17.3.
O=C(COC(=O)Cc1c[nH]c2ccccc12)Nc1cc(S(=O)(=O)N2CCOCC2)ccc1Cl was read as VLA-4 inh 3.3 and JMJD2C inh 5.3.
`CCN(CC)C(=O)CCCc1c[nH]c2ccccc12` gave VLA-4 inh 15.9, p-CIP stab down -4.0, JMJD2C inh 5.3 and GPR7 antag 12.8.
Screening N#Cc1cc(Cl)c(N2CCOCC2)cc1C#N returned VLA-4 inh 3.9, p-CIP stab down 9.5, JMJD2C inh 10.3 and GPR7 antag -9.8.
Screening c1ccc2[nH]c(NCCCN3CCOCC3)nc2c1 returned VLA-4 inh 61.8*, p-CIP stab down -2.1, JMJD2C inh 9.0, GPR7 antag 1.0 and VLA-4 mod pick 7.7.
For O=C(O)c1nn2c(C(F)(F)F)cc(-c3cccs3)nc2c1Cl the results were VLA-4 inh 45.5, p-CIP stab down -2.8, JMJD2C inh 16.2, GPR7 antag -8.6 and VLA-4 mod pick 1.3.
For COc1ccc(C2C3=C(CC(C)(C)CC3=O)Oc3ncn(CCCn4ccnc4)c(=N)c32)cc1 (stereo not drawn) the results were VLA-4 inh 90.0*, p-CIP stab down 7.1, JMJD2C inh 8.9, GPR7 antag -9.2 and VLA-4 mod pick 8.2.
CN(C)C1(CNC(=O)C2CCC(=O)N(CCc3ccc(Cl)cc3)C2)CCCCC1 (stereo not drawn) was read as VLA-4 inh -12.8, p-CIP stab down -4.7, JMJD2C inh 0.0 and GPR7 antag -1.1.
For O=C1CC(c2ccco2)CC(O)=C1C=NCC1CCNCC1 (stereo not drawn) the results were VLA-4 inh 92.0*, p-CIP stab down -4.0, JMJD2C inh 16.1, GPR7 antag -0.5 and VLA-4 mod pick 1.1.
COC(=O)c1ccc(/C=N/n2c(C)nc3ccccc3c2=O)cc1 was read as VLA-4 inh 41.0, p-CIP stab down 6.3, JMJD2C inh -1.1, GPR7 antag -14.7 and VLA-4 mod pick -3.6.
Screening CCN(CC)c1ccc(NC(=O)C2CC(=O)N(Cc3ccccc3)C2)cc1 (stereo not drawn) returned VLA-4 inh 3.8, p-CIP stab down 1.3, JMJD2C inh -6.4 and GPR7 antag -3.9.
Screening CSc1cccc(NC(=O)C2CCN(S(=O)(=O)c3ccc(F)cc3)CC2)c1 returned VLA-4 inh 9.4, p-CIP stab down -10.9, JMJD2C inh -9.3 and GPR7 antag 10.7.
Screening CCOC(=O)N1CCN(CC(O)COc2c(OC)cccc2OC)CC1 (stereo not drawn) returned VLA-4 inh 11.6, p-CIP stab down -13.9, JMJD2C inh -15.6 and GPR7 antag -9.2.
`Clc1ccccc1-c1nnc2sc(-c3ccncc3)nn12` gave VLA-4 inh 3.0, p-CIP stab down -3.0, JMJD2C inh -6.5 and GPR7 antag 6.2.
`CC1C(=O)N2CCCc3cc(S(=O)(=O)Nc4ccccc4C(N)=O)cc1c32` (stereo not drawn) gave VLA-4 inh 9.1, JMJD2C inh inconclusive and VLA-4 mod pick -4.9.
`Cc1cc(C)n(CC(O)CN2C(=O)NC(C)(C)C2=O)n1` (stereo not drawn) gave VLA-4 inh 54.2*, p-CIP stab down -3.7, JMJD2C inh -6.0, GPR7 antag -0.8 and VLA-4 mod pick 1.8.
For O=C(O)COc1ccc(NC(=O)C(c2ccccc2)c2ccccc2)cc1 the results were VLA-4 inh 8.2, p-CIP stab down 16.2, JMJD2C inh 38.3 and GPR7 antag -14.7.
Screening CS(=O)(=O)c1ccc2nc(NC(=O)c3ccco3)sc2c1 returned VLA-4 inh 18.1, p-CIP stab down -10.7, JMJD2C inh -0.4 and GPR7 antag -12.1.
Screening Cc1noc(C)c1C(=O)N1CCC(C(=O)c2ccc(F)cc2F)CC1 returned VLA-4 inh 17.5, p-CIP stab down 2.3, JMJD2C inh 20.0 and GPR7 antag -17.1.
